This is a sample that favours compounds with a hit; in the whole collection about 21% have one here.
IL1B secr inh: blocks inflammasome-driven IL-1 beta release; THP-1 LPS/ATP IL-1B secretion, AlphaLISA, 16 h; active compounds read low; AID 743279; 360,000 compounds, 4.7% hits; activity change, % at 57.5 µM; in the data active = activity change below about -50%; inconclusive = mostly about -30% to -49%
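Secreted IL-1B measured by AlphaLISA bead assay after 16 h compound exposure of THP-1 cells; compounds (final up to 57.5 uM) added 1 h before LPS (250 ng/mL) and ATP (1.25 mM) stimulation; lower signal means less secretion.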
TDP1 cell CPT: DT40-hTDP1 cell growth loss with CPT; chicken DT40 Tdp1-/-;hTDP1 cells + 20 nM CPT, ATP luminescence, 48 h; Potency, µM (doses to about 46.2 µM), for inactives: at the top dose activity change, negative = growth inhibition, hits mostly inhibitors; 420,000 compounds, 12% hits; AID 686979; note: potency is the fitted concentration of half-maximal effect; nearly all actives have a fitted effect of over 55% in size
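Cell growth measured by CellTiter-Glo luminescence after a minimum 48 h, 37 C compound exposure with 20 nM CPT in Tdp1-knockout DT40 cells stably expressing hTDP1, seeded 400/well; qHTS titration format.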
RORg inh: inhibitors of mouse ROR gamma transcriptional activity. AID 2551. 310,000 compounds, 5.4% hits. P51450. Potency, µM (top dose mostly 53.6 µM), for the others: top-dose activity change, negative = inhibition, usual class: inhibitors. Drosophila S2 Gal4-RORgamma UAS-luciferase reporter, 20 h; note: potency is the fitted concentration of half-maximal effect; nearly all actives have a fitted effect of over 60% in size
Target sequence (P51450 whole entry, looked up, the tested form may be a part): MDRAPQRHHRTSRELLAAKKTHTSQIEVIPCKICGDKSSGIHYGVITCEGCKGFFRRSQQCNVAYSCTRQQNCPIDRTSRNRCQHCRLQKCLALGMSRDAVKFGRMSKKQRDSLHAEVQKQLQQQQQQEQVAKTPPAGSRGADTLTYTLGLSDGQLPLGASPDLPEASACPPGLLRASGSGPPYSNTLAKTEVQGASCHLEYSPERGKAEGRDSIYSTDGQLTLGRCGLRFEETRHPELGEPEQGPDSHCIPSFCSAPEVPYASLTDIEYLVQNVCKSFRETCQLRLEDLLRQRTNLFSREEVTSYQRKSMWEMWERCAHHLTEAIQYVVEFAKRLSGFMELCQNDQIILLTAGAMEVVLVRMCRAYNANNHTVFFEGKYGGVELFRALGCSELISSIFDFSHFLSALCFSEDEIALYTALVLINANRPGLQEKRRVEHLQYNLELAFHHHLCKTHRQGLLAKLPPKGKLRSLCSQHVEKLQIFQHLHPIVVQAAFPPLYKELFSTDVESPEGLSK
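Stably transfected Drosophila Schneider cells are the test system, with ROR gamma fused to Gal4 and luciferase under UAS control; luminescence is read after 20 hr of 700 uM copper sulfate induction at ambient temperature.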
TDP1 cell noCPT: qHTS for Inhibitors of human tyrosyl-DNA phosphodiesterase 1 (TDP1): qHTS in cells in absence of CPT; DT40 Tdp1-/- hTDP1 cells, no CPT, ATP luminescence, 48 h; Potency, µM (highest dose often 46.2 µM), without a hit: top-dose activity change, negative = growth inhibition, usual class: inhibitors; 420,000 compounds, 15% hits; AID 686978, 2013; note: potency is the fitted concentration of half-maximal effect; nearly all actives have a fitted effect of over 55% in size
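Luminescent ATP content (CellTiter-Glo) served as the growth readout. Knockout chicken DT40 cells expressing human TDP1 were exposed to compounds without camptothecin for a minimum 48 hr at 37 °C.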
ELG1 repair inh: inhibitors of ELG1-dependent DNA repair in HEK293T cells. Potency, µM (doses to about 46.1 µM), inactives show at the top dose activity change, negative = inhibition, hits mostly inhibitors. 330,000 compounds, 2.3% hits. AID 504467. HEK293T ELG1-luciferase reporter, luminescence, 16 h; DNA damage induced by 5-fluorouridine; note: potency is the fitted concentration of half-maximal effect; nearly all actives have a fitted effect of over 55% in size
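Luminescence from the luciferase reporter, measured 30 min after ONE-Glo reagent at room temperature, was the read-out. Beforehand, 2,000 cells per well were exposed for 16 hr at 37 °C to 5-fluorouridine together with compound or vehicle.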
VP16 counter: Gal4-VP16 reporter inhibition counter-screen; Drosophila S2 Gal4-VP16 UAS-luciferase, luminescence, 20 h; Potency, µM (series often up to 53.6 µM), for the others: at the top dose activity, negative = inhibition, actives largely listed as inhibitors; 310,000 compounds, 3.5% hits;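 note: Gal4-VP16 expression switched on by copper sulfate through the metallothionein promoter; potency is the fitted concentration of half-maximal effect; nearly all actives have a fitted effect of over 50% in size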
Starred values were filed as active, the others as inactive; i = inactive; ? = inconclusive; . = no result shown; [ ] = another dose, or the depositor's remark. Unless noted, calls come from the whole dose curve; as a rule, active = well fitted curve in the direction sought with a large enough effect; inconclusive = small, poorly fitted or top-dose-only effect, or another doubt; inactive = no such curve, though single readings can be large; an effect the other way counts as inactive or inconclusive. % is set by controls: 0 for no effect and ±100 for the full control effect.

SMILES	IL1B secr inh	TDP1 cell CPT	RORg inh	TDP1 cell noCPT	ELG1 repair inh	VP16 counter
CCN(C1CCCCC1)S(=O)(=O)c1ccc(OC)c(C)c1	19	15µM*	-36%	16µM*	8%	6%
COc1ccc(NC(=O)Cn2c(SCc3c(F)cccc3Cl)nc3ccncc32)cc1OC	.	-26%	.	-20%	.	.
CCC(SC1=NCCS1)C(=O)Nc1ccc(S(N)(=O)=O)cc1 (stereo not drawn)	-28	-5%	-16%	-3%	1%	-19%
CCCCN1CC(c2nc3ccccc3n2CCCCOc2ccc(C)c(C)c2)CC1=O (stereo not drawn)	.	10µM*	.	7.3µM*	.	.
COc1ccccc1NC(=O)CN1CCC(c2nc3ccccc3[nH]2)CC1	27	?	8%	15µM*	-23%	12%
CCOc1ccc(N(CC(=O)N/N=C/c2cc([N+](=O)[O-])ccc2Cl)S(C)(=O)=O)cc1	-11	?	-1%	23µM*	0%	-3%
CC1(C)OC(C)(C)/C(=C/Nc2ccc(O)cc2)C1=O	14	?	-11%	23µM*	-7%	-13%
O=C(Nc1ncc([N+](=O)[O-])s1)c1cccs1	9	18µM*	?	10µM*	?	10µM*
COCCCNC(=O)c1sc2nc(C)c(C(=O)Nc3ccc(Cl)cc3)c(-c3ccc(Br)cc3)c2c1N	.	?	.	-23%	.	.
C=CC(=O)c1ccc(CCCCCC)cc1	.	.	1%	.	.	-25%
CS(=O)(=O)c1ccc2nc(NC(=O)CN3C(=O)NC4(CCCC4)C3=O)sc2c1	0	1%	.	4%	13%	.
CN(CCc1cnn(C)c1)Cc1nc(CC2CC2)no1	2	-7%	21%	-18%	7%	11%
Cc1cc(N2CCOCC2)c2c(N)c(Br)cc(C)c2n1	?	?	?	3.3µM*	?	-2%
c1csc(-c2csc3nc(CN4CCOCC4)nc(NCc4ccc5c(c4)OCO5)c23)c1	-26	23µM*	18µM*	?	?	?
COc1ccc(C(=O)CSc2nnc(-c3ccccn3)n2Cc2ccco2)cc1	10	-9%	25%	?	?	2%
CCc1ccc(-c2cc(C(=O)N/N=C/c3ccco3)[nH]n2)cc1	-10	-22%	20µM*	?	8%	2%[10 µM]
O=C(Cn1c(=O)c(=O)n(Cc2ccccc2)c2ccc(Cl)cc21)Nc1ccc(F)cc1F	16	?	1%	?	-10%	-17%
CS(=O)(=O)N1CCC[C@@]2(CCN(c3ccccn3)C2)C1	.	-6%	-8%	-11%	.	-3%
O=C(Nc1ccc(-c2nc3ccccc3[nH]2)cc1)c1ccc2c(c1)OCO2	44	?	?	18µM*	?	11µM*
COC(=O)[C@H](C)NC(=O)Nc1cccc(Br)c1	-2	0%	11%	-10%	?	3%
CCCCn1cnc2c(SCc3ccccc3)nc(N)nc21	-50*	?	.	?	.	.
CCc1ccc(CNC(=O)c2ccc3c(c2)nc2n3CCC(C)C2)cc1 (stereo not drawn)	.	-28%	.	?	.	.
CCOC(=O)C1CCCN(C(=O)COc2ccc(C(C)(C)C)cc2)CC1 (stereo not drawn)	0	21µM*	.	15µM*	.	.
CCOc1cc(N2CCOCC2)c(OCC)cc1NC(C)C(=O)N1CCC(C)CC1 (stereo not drawn)	-4	?	26%	26µM*	9.2µM*	?
CCOc1cc2[nH]c(=S)n(C3CC3)c(=O)c2cc1OCC	29	-28%	4.5µM*	?	?	16µM*
SMILES	IL1B secr inh	TDP1 cell CPT	RORg inh	TDP1 cell noCPT	ELG1 repair inh	VP16 counter
Cc1nc(C)c(-c2ccc(SCC(=O)Nc3cccc(F)c3)nn2)s1	i	16µM*	-11%	23µM*	?	-6%
CNS(=O)(=O)c1cccc(C(=O)OCC(=O)c2c(N)n(C)c(=O)n(C)c2=O)c1	15	-7%	18%	?	-13%	4%
Cc1cc(=O)nc2c3ccccc3n(CC(=O)NCCC3=CCCCC3)n12	73	-15%	2%	-4%	9%	0%
NNc1nc(-c2ccccc2Cl)c2cc(Br)ccc2n1	15	21µM*	11µM*	5.2µM*	-15%	?
CCOC(=O)c1c(NC(=O)CCN2CCOCC2)sc2c1CC(C)(C)OC2	0	3%	-12%[10 µM]	?	?	3%
O=C(NC(=S)NC1CCCCC1)c1ccccc1	21	-28%	5µM*	?	?	7.1µM*
CCOc1ccccc1-c1c2cc(O)c(=O)cc-2oc2cc(O)c(O)cc12	35	23µM*	?	?	5%	18µM*
O=C(c1ccccc1)N1N=C(c2ccc(F)cc2)CC1(O)C(F)(F)F (stereo not drawn)	-4	-17%	?	?	?	?
COc1ccc(N2CCN(Cc3cc(=O)oc4cc(-c5ccccc5)c(O)cc34)CC2)cc1	0	5.8µM*	-1%	6.5µM*	-1%	?
CCOc1cc2[nH]c(=S)n(CCCC(=O)NCc3ccccn3)c(=O)c2cc1OCC	-4	?	-12%	?	-10%	-3%
Cn1c(CCC(=O)Nc2ccc(F)cc2)nc2cc(S(=O)(=O)N3CCOCC3)ccc21	-15	-2%	.	?	2%	.
CNCC(=O)Nc1ccc(Cl)c(C(F)(F)F)c1	-10	-25%	2%	?	-3%	8%
CNc1cnc(-c2ccc(O)c(OC)c2)cn1	-61*	16µM*	.	?	.	.
Cn1c(=O)[nH]c(=O)c2c1nc(Br)n2CCCSc1nc2ccccc2o1	32	?	17%	26µM*	?	2%
Cc1cc(C(=O)COC(=O)c2ccco2)c(C)n1Cc1ccco1	-13	?	35%	-15%	?	-9%
CCOC1=C2CN(S(=O)(=O)c3ccc(C)cc3)C(c3cccc(Cl)c3)CC2N(S(=O)(=O)c2ccc(Cl)cc2)C(c2ccccc2)C1 (stereo not drawn)	13	?	.	?	.	.
Cc1ccc(Oc2ccc(/C=N/O)cn2)cc1	-12	23µM*	-3%	16µM*	19%	10%
O=C1Nc2cc(C(=O)N3CCN(c4ccccn4)CC3)ccc2S/C1=C\c1ccccc1	-16	-26%	?	?	18µM*	-10%
